Rows were chosen to be rich in hits. Some 1.8% of all compounds tested hit in one or more screens of this group.
LANA-H2A inh = blockers of LANA interaction with H2A/H2B – biochemical, FP readout, HTS, primary screen. cell-free LANA-H2A/H2B peptide, fluorescence polarization. inhibition, % (test concentration not listed). 320,000 compounds, 0.6% hits; in the data active = inhibition mostly above about 10%, no sharp cut-off; inactive = mostly below about 6.7%
GRK2 aptamer HTS = compounds blocking aptamer binding on GRK2 – biochemical, human GRK2, bead flow cytometry, HTS, primary screen | FAM-aptamer displacement from GRK2 | inhibition of aptamer binding, % at 10 µM | 330,000 compounds, 0.59% hits;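 active = inhibition of aptamer binding above 40%, roughly 3 SD of noise, on plates passing a quality check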;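 note: median bead fluorescence of bound FAM aptamer so fluorescent compounds give negative values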
PKD1 inh = inhibitors of human PKD1 kinase, biochemical, fluorescence polarization. Serine/threonine-protein kinase D1 (Homo sapiens), Q15139. PKD1 kinase fluorescence polarization assay. 200,000 compounds, 0.056% hits. inhibition, % (concentration not given with the values)
Target sequence (Q15139 whole entry, looked up): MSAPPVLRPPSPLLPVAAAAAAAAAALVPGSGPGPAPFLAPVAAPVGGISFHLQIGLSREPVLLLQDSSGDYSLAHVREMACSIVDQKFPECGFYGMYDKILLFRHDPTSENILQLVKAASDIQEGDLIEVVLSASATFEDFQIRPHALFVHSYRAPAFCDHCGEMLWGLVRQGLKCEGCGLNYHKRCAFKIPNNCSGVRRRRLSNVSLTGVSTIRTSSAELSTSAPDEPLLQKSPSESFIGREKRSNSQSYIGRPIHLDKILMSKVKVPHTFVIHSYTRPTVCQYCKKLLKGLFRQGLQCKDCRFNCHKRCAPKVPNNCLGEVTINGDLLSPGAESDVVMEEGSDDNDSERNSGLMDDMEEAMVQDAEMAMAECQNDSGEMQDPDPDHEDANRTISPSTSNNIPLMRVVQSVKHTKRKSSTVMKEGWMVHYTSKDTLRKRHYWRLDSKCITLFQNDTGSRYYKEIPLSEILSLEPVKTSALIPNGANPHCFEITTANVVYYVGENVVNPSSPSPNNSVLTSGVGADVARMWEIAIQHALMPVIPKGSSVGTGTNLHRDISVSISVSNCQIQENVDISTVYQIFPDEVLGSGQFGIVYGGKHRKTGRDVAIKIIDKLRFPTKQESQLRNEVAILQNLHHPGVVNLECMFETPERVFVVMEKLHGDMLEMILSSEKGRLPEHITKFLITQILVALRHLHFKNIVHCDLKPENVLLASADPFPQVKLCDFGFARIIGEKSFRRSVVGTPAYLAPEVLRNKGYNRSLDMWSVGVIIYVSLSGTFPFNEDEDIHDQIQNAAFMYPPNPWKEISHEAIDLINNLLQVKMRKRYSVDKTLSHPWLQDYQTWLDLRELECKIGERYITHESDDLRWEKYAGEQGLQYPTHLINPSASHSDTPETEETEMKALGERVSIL
VLA-4 inh = inhibition in human VLA-4 binding assay, primary screen, VLA-4 allosteric modulator project, MLPCN library, flow cytometry, VLA-4 expressing cells. inhibition, % (about 7 µM as worked out from the volumes in the protocol). 330,000 compounds, 0.2% hits. AID 2557, 2010. ligand binding flow cytometry. Integrin alpha-4 (Homo sapiens), P13612
Pemphigus Ab inh = inhibitors of pemphigus antibody binding to DSG3, primary screen, biochemical, bead-based, flow cytometry, scFv-GFP. Desmoglein-3 (Homo sapiens), P32926. DSG3-coupled beads, scFv-anti-DSG3-GFP binding; active compounds read low. binding (percent of control), % at 10 µM. 310,000 compounds, 0.48% hits;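 active = binding more than 3 SD below its plate's average and above zero; inconclusive = below that plate limit but binding exactly zero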;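 note: hits lower antibody fragment binding to DSG3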
HDAC3 inhib = HDAC3 deacetylase inhibitors, primary screen, biochemical, fluorescence, cell-free homogeneous. Histone deacetylase 3 (Homo sapiens), O15379. inhibition, % at 8.3 µM. 320,000 compounds, 0.15% hits. recombinant HDAC3, fluorogenic peptide/trypsin coupled; in the data active = inhibition above about 26%, passing the limit was not always enough; inconclusive = no clear call, values can overlap the other calls
GRK2 inh confirm = GRK2 aptamer-displacing inhibitors, retest, confirmation, biochemical, cherry pick 1, bead flow cytometry. shares compounds with GRK2 aptamer HTS. bead-bound GRK2, FAM-aptamer displacement. aptamer displacement, % at 10 µM. 2,000 compounds, 4% hits;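 active = aptamer displacement above 40%, near three times the noise of non-fluorescent compounds, on plates passing quality checks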;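 note: negative values mostly reflect intrinsic compound fluorescence rather than true enhancement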
FAM quench CP1 = quenches fluorescent RNA aptamer, GRK2 hit artifact; Carboxyfluorescein RNA aptamer on beads, flow cytometry quenching; active compounds read low; 2,000 tested, under 10 active; fluorescence response (% of DMSO), % at 10 µM; shares compounds with GRK2 aptamer HTS;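 active = compounds that quench the bead-bound fluorescent RNA probe, cutting fluorescence to under half of the solvent control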;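 note: counterscreen run without GRK2 so only probe quenching by compound is measured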
Hits are given with their value; - = inactive; ? = inconclusive; . = no result shown. Cut-off read from the data, not from the text of the source, unless noted: active = inhibition above about 50%; inactive = the rest.

SMILES	LANA-H2A inh	GRK2 aptamer HTS	PKD1 inh	VLA-4 inh	Pemphigus Ab inh	HDAC3 inhib	GRK2 inh confirm	FAM quench CP1
COc1cc2c(cc1O)[C@@H]1Cc3cc(OC)c(OC)cc3C(C2)N1C	-	-	.	-	-	-	.	.
Cc1ccc([N+](=O)[O-])cc1S(=O)(=O)Nc1ccc(C(=O)NCC2CCCO2)cc1 (stereo unspecified)	-	-	.	-	-	-	.	.
Cc1cc(Cl)ccc1OCCCC(=O)N1CCN(C(=O)c2ccco2)CC1	-	78	-	-	-	-	-	-
Cc1ccc(S(=O)(=O)Oc2cccc(N3C(=O)C4CC=CCC4C3=O)c2)cc1 (stereo unspecified)	-	71.0	-	-	.	-	-	-
CCOC(=O)N1CCN(C(=O)c2noc3c2COc2ccccc2-3)CC1	-	-	.	-	-	-	.	.
CCOC(=O)C(=CNc1cc(C)ccc1-n1cccc1)C(=O)OCC	-	-	.	-	-	-	.	.
O=C(CSc1ccc(-c2ccc(-n3cccn3)cc2)nn1)Nc1ccccc1F	-	-	.	-	-	-	.	.
O=C(NC1CCN(Cc2ccccc2)CC1)c1ccc(S(=O)(=O)NCc2ccco2)cc1	-	-	-	-	-	-	.	.
CCOc1ccc(NC(=O)C2CCCN2S(=O)(=O)c2ccc3c(c2)C(C)(C)C(=O)N3C)cc1 (stereo unspecified)	-	48.0	.	-	-	-	-	-
O=C(NCc1ccccc1Cl)C(=O)NCC1OCCN1S(=O)(=O)c1cccs1 (stereo unspecified)	-	-	-	-	-	-	.	.
O=C(O)c1ccc2c(c1)[C@@H]1C=CC[C@@H]1[C@H](c1ccccn1)N2	-	42	-	-	.	-	-	-
C[C@H](CO)N1C[C@H](C)[C@@H](CN(C)S(=O)(=O)c2cccs2)Oc2c(NC(=O)C3CC3)cccc2C1=O	-	-	.	-	-	-	.	.
COc1ccccc1NC(=O)Nc1ccccc1C(=O)NCCCN1CCOCC1	-	-	.	-	.	-	.	.
CCOc1ccc(C(C)NC(=O)Cc2ccccc2F)cc1OCC (stereo unspecified)	-	68.0	-	-	-	-	-	-
Cc1ccc(Oc2nc3ccccn3c(=O)c2/C=C(\C#N)C(=O)NC2CCS(=O)(=O)C2)cc1 (stereo unspecified)	-	75	.	-	.	-	-	-
Cc1ccc(Cn2c(SCC(=O)NCC3CCCO3)nc3c2c(=O)n(C)c(=O)n3C)cc1 (stereo unspecified)	-	-	-	-	-	-	.	.
CSc1ccc(/C=C/C(=O)c2ccc(NC(C)=O)cc2)cc1	-	88	-	-	-	-	-	-
O=C(NCc1ccccn1)C1CCCN(Cc2cnn(-c3ccccc3)c2-n2cccc2)C1 (stereo unspecified)	-	-	-	-	-	-	-	-
CC(C(=O)N1CCOCCOCCOCC1)N1C(=O)c2ccccc2C1=O (stereo unspecified)	-	86	-	-	-	-	-	-
CCOC(=O)N1CCN(C(=O)COC(=O)CNC(=O)c2ccc(Cl)cc2Cl)CC1	-	-	.	-	-	-	.	.
CNC(=O)c1[nH]cnc1C(=O)Nc1ccccn1	-	-	-	-	-	-	.	.
O=C(NCCc1ccccc1)c1oc2ccccc2c1COc1ccccc1	-	69	-	-	-	-	-	-
Cc1ccc2c(CC(=O)OCC(=O)N(CC(C)C)c3c(N)n(Cc4ccccc4)c(=O)[nH]c3=O)coc2c1	-	83	.	-	-	-	-	-
O=C(NCc1ccc(F)cc1)C1CCCN(S(=O)(=O)c2ccc(-n3cnnn3)cc2)C1 (stereo unspecified)	-	-	.	-	-	-	-	-
O=C(O)CCCC(=O)N1CCOCCOCCOCCOCC1	-	-	.	-	-	-	.	.
SMILES	LANA-H2A inh	GRK2 aptamer HTS	PKD1 inh	VLA-4 inh	Pemphigus Ab inh	HDAC3 inhib	GRK2 inh confirm	FAM quench CP1
CCCN1CCN(C(=O)c2noc3c2COc2ccc(C)cc2-3)CC1	-	59.0	.	-	-	-	-	-
CCOc1cc(C(=O)Nc2ncn[nH]2)cc(OCC)c1OCC	-	-	-	-	-	-	.	.
CC1CCN(S(=O)(=O)c2cccc(C(=O)Nc3nncs3)c2)CC1	-	-	.	-	-	-	.	.
C=CCNC(=S)NC1CC(C)(C)NC(C)(C)C1	-	-	-	-	-	-	.	.
O=C(O)c1ccccc1NCc1ccco1	-	-	.	-	-	-	.	.
COC(=O)NCc1ccc(S(=O)(=O)N2CCOCC2)cc1	-	72.0	-	-	-	-	-	-
Cc1ccc(N2NC(=O)/C(=C/c3ccc(-c4ccc(Cl)c(C(=O)O)c4)o3)C2=O)cc1	-	-	-	-	-	-	.	.
Cc1cccc(C(=O)O/N=C(\N)c2ccc(Cl)cc2)c1	-	-	.	-	-	-	-	-
CC[C@H](CO)NCCN[C@H](CC)CO	-	-	-	-	-	-	.	.
Cc1cc(C)c(S(=O)(=O)Nc2nccs2)c(C)c1	-	-	.	-	-	-	.	.
Cc1ccc(S(=O)(=O)c2nc(S(=O)(=O)c3ccc(C)cc3)c(N3CCN(CCO)CC3)s2)cc1	-	-	.	-	-	-	-	-
CC1(C)CC(NC(=S)NC2CC2)CC(C)(C)N1	-	69.0	-	-	-	-	-	-
COc1ccc(C(OC(=O)c2ccco2)C(=O)NC(C)(C)C)cc1 (stereo unspecified)	-	-	-	-	-	-	.	.
COc1ccc(-c2nnc3ccc(SCC(N)=O)nn23)cc1OC	-	-	-	-	-	-	.	.
CC(C)C(c1nnnn1C(C)(C)C)N1CCC(Cc2ccccc2)CC1 (stereo unspecified)	-	-	-	-	-	-	.	.
COc1cccc(Oc2ccc(N/C=C/C(=O)C(C)(C)C)cc2)c1	-	88	-	-	-	-	-	-
COc1ccc(NC(=O)c2cccc3c2C(=O)c2ccc(-c4cnc(OC)nc4)cc2S3(=O)=O)cc1	-	-	.	-	-	-	.	.
COc1ccc(CCNC(=O)C(=O)NCC2OCCN2S(=O)(=O)c2ccc3c(c2)OCCO3)cc1OC (stereo unspecified)	-	-	.	-	-	-	.	.
CCCC(C)c1nnc(NC(=O)CCS(=O)(=O)c2ccccc2)s1 (stereo unspecified)	-	-	.	-	-	-	-	-
CCC(C)(C)n1nnnc1C(c1ccc2ncccc2c1)N1CCN(c2ccc(O)cc2)CC1 (stereo unspecified)	-	-	.	-	-	-	.	.
Fc1ccccc1N1CCN(C(c2ccncc2)c2nnnn2C2CCCC2)CC1 (stereo unspecified)	-	53.0	-	-	-	-	-	-
